# Reference: PubChem BioAssay
# Values joined by “and” are separate entries in the source; they are usually repeats but may differ in a detail not shown here. Identical values can stand only once. Some structures have more than one record in an assay (separate samples or runs), and their calls can disagree. Active and inactive are the calls of the source. Cut-off read from the data, not from the text of the source, unless noted: active = inhibition above about 80%; inactive = the rest.
# Tests used:
# [1] = target: NAD(+) hydrolase SARM1 (Homo sapiens) (UniProt Q6SZW1); experiment: blocking NAD cleavage by SARM1 SAM-TIR – cell lysate, NAD-Glo luminescence (AID 1508614;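 active = compound whose remaining NAD level is above about 45 nM, limit read from the data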;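 note: higher remaining NAD means stronger inhibition of SARM1 NADase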); conditions: SAM-TIR HEK293T lysate NADase, at 1 µM, stronger effect = higher value
# Sequence of NAD(+) hydrolase SARM1 (Homo sapiens) (Q6SZW1 whole entry, looked up): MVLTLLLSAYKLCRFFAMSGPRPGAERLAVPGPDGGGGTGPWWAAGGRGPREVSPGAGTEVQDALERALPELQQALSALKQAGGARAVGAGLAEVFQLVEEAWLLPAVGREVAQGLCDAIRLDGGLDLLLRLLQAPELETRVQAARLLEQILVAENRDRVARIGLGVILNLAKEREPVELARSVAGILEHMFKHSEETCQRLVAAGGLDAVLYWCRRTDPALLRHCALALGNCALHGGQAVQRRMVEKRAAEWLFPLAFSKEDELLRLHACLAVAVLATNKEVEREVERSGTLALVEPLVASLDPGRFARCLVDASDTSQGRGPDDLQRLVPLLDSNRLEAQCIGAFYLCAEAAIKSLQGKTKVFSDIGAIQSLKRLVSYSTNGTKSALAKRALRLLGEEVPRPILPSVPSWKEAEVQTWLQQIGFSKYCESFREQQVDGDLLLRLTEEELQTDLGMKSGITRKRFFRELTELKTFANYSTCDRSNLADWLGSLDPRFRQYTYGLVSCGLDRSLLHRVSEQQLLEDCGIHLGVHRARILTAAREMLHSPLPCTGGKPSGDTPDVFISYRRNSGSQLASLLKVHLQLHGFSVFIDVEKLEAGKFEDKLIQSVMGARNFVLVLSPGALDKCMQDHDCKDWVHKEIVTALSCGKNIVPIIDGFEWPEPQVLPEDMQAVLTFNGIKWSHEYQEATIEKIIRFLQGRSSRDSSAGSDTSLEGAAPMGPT
# [2] = galactose survival enhancers in mitochondrial complex I cybrids – cell-based, galactose medium, ATP luminescence, primary screen (AID 1645843;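 active = z-score of at least 1.8 in each of two replicates, scored against plate mean and spread of sample wells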;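 note: positive z means more ATP and so rescue of galactose-driven cybrid death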); conditions: complex I mutant cybrid cells, 72 h, stronger effect = higher value
# [3] = growth inhibition, single agent or in combination, cell-based, chromothripsis tumors, cisplatin or BGB combos (AID 1671449); conditions: LFS_MB_P medulloblastoma cells;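 note: cells exposed for 96 hours; 0% = vehicle DMSO and 100% = killing by high DMSO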
# [4] = growth inhibition, single agent and combos, cell-based, chromothripsis tumors, cisplatin or BGB combos (AID 1671450); conditions: HDN33 neuroblastoma cells, stronger effect = higher value;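 note: cells exposed to compound for four days; 0% = vehicle DMSO and 100% = cell killing by high DMSO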
# [5] = growth inhibition, single agents and combos, ICB984, cell-based, cisplatin or BGB combos, synergistic combos for chromothripsis tumors (AID 1671451; call rule not given here;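 note: cells exposed for 96 hours before readout; 0% = vehicle DMSO and 100% = killing by high DMSO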); conditions: ICB984 medulloblastoma cells, drug combinations, stronger effect = higher value
# [6] = growth inhibition, single agents and combos, LFS_MB_1R, cell-based, cisplatin or BGB combos, synergistic combos for chromothripsis tumors (AID 1671452); conditions: LFS_MB_1R medulloblastoma cells, stronger effect = higher value;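 note: cells exposed for 96 hours before readout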
# [7] = growth inhibition, single agents and combos, HTB85, cell-based, BGB or cisplatin IC20 combos, synergistic combos for chromothripsis tumors (AID 1671453); conditions: HTB85 osteosarcoma cells, drug combinations, stronger effect = higher value;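 note: cells exposed for 96 hours before readout; 0% = vehicle DMSO and 100% = high DMSO killing control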
# [8] = growth inhibition, single agents and combos, CRL2098, cell-based, BGB or cisplatin IC20 combos, synergistic combos for chromothripsis tumors (AID 1671454); conditions: CRL2098 osteosarcoma cells, drug combinations, stronger effect = higher value;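 note: cells exposed for 96 h before readout; 0% = vehicle DMSO and 100% = killing by high DMSO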
# [9] = growth inhibition, single agents and combos, HD-MB03, cell-based, BGB or cisplatin IC20 combos, synergistic combos for chromothripsis tumors (AID 1671455; in the data active = inhibition above about 83%;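 note: 0% = vehicle DMSO and 100% = high DMSO as cytotoxic control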); conditions: HD-MB03 medulloblastoma cells, stronger effect = higher value
# [10] = growth inhibition, single agents and combos, UWB1.289, cell-based, BGB or cisplatin combos, synergistic combos for chromothripsis tumors (AID 1671456); conditions: UWB1.289 ovarian carcinoma cells, stronger effect = higher value;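 note: cells exposed to compound for four days; 0% = vehicle DMSO and 100% = killing by high DMSO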
# [11] = growth inhibition, single agents and combos, LFS_MB_2R, cell-based, cisplatin combos, synergistic combos for chromothripsis tumors (AID 1671457); conditions: LFS_MB_2R medulloblastoma cells, stronger effect = higher value;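 note: cells exposed to compound for four days before readout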
# [12] = growth inhibition, MDA-MB-436, cell-based, BGB or cisplatin combos, synergistic combos for chromothripsis tumors (AID 1671458; call rule not given here;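 note: cells exposed for 96 hours; 0% = vehicle DMSO and 100% = killing by high DMSO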); conditions: MDA-MB-436 breast carcinoma growth inhibition, drug combinations, stronger effect = higher value
# [13] = UWB1.289_BRCA1 ovarian cancer growth, cell-based, BGB or cisplatin combinations (AID 1671459); conditions: UWB1.289 BRCA1 ovarian carcinoma, drug combinations, stronger effect = higher value
# [14] = drug combination toxicity in non-malignant astrocytes – cell-based, BGB or cisplatin IC20 combos, cytotoxicity control for chromothriptic childhood tumor combination screen (AID 1671460); conditions: Human astrocytes, viability inhibition, drug combinations, at 0.5 µM, stronger effect = higher value;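 note: cells exposed to compounds for 96 hours before viability readout; 0% = vehicle and 100% = killing control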
# [15] = BT084 cell growth, single and combined drugs, ICGC_MB145, cisplatin and BGB IC40 combos (AID 1671461); conditions: BT084 medulloblastoma cells, drug combinations, stronger effect = higher value;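 note: cells exposed to drugs for 96 hours; 0% = vehicle DMSO and 100% = high DMSO full killing control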
# [16] = RCMB18 cell growth, single agent and combined, cisplatin and BGB IC40 combos (AID 1671462); conditions: RCMB18 medulloblastoma cells, stronger effect = higher value;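 note: cells exposed to compound for four days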
# [17] = CRL1545 cell growth, single agent and combined, cisplatin and BGB IC20 combos (AID 1671464); conditions: CRL1545 osteosarcoma cells, stronger effect = higher value;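 note: cells exposed to compound for 96 hours before readout; 0% = vehicle DMSO and 100% = high DMSO killing control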
# [18] = measured here: combination with BGB IC40, at 0.05 µM
# [19] = measured here: with BGB IC20 combination, at 0.5 µM
# [20] = measured here: with cisplatin IC20 combination, at 0.5 µM
# [21] = measured here: combination with cisplatin, at 0.5 µM
# [22] = measured here: combination with cisplatin, at 5 µM
smiles,measurement,setting,value
O=NN(CCCl)C(=O)NC1CCCCC1,remaining NAD,[1],10 nM (inactive)
same,z-score,[2],-0.495 (inactive)
same,inhibition,"[3]; at 0.5 µM, stronger effect = higher value",-24.1% (inactive) and -26.9% (inactive)
same,inhibition,"[3]; measured here: combination with BGB IC20, at 0.005 µM",-12.9% and -1.3%
same,inhibition,"[3]; measured here: combination with BGB IC40, at 0.005 µM",-38% and -34.1%
same,inhibition,[3]; [18],-45.8% and -16.7%
same,inhibition,"[3]; measured here: combination with cisplatin, at 0.5 µM, stronger effect = higher value",-40% and -38.1%
same,inhibition,"[3]; measured here: combination with cisplatin, at 5 µM, stronger effect = higher value",-6.56% and -25.7%
same,inhibition,"[4]; BGB combo, at 5 µM",-29.5% and -15.3%
same,inhibition,[4]; at 0.5 µM,-27.8% (inactive) and -8.82% (inactive)
same,inhibition,"[4]; cisplatin combo, at 5 µM",-16% and 13.3%
same,inhibition,[4]; [19],-31.2% and -14.7%
same,inhibition,[4]; [20],-22.8% and -17.6%
same,inhibition,"[4]; single agent, at 5 µM",-25.6% and 2.38%
same,inhibition,"[5]; BGB IC20 combo, at 0.005 µM",-12.5% and 2.61%
same,inhibition,"[5]; BGB IC40 combo, at 0.005 µM",-25.1% and -35.2%
same,inhibition,"[5]; BGB IC40 combo, at 0.05 µM",-15.4% and -60.7%
same,inhibition,[5]; at 0.5 µM,-38.4% (inactive) and -29.6% (inactive)
same,inhibition,"[5]; cisplatin combo, at 0.05 µM",-18.7% and -67%
same,inhibition,"[5]; cisplatin combo, at 0.5 µM",-33.8% and -42.1%
same,inhibition,"[5]; cisplatin combo, at 5 µM",-56.7% and -19.2%
same,inhibition,"[5]; measured here: 5 uM single agent, at 5 µM",-34.3% and -15.2%
same,inhibition,[6]; at 0.5 µM,-15.1% (inactive) and -17.6% (inactive)
same,inhibition,[6]; [18],-47.7% and -29.7%
same,inhibition,[6]; [21],-17.2% and -26.3%
same,inhibition,[6]; [22],-19.8% and 0.28%
same,inhibition,[7]; at 0.5 µM,-14.3% (inactive) and -7.5% (inactive)
same,inhibition,"[7]; measured here: with BGB IC20, at 0.5 µM",-27% and -24%
same,inhibition,"[7]; measured here: with BGB IC20, at 5 µM",-2.92% and -20.1%
same,inhibition,"[7]; measured here: with cisplatin IC20, at 0.5 µM",-13.8% and 2.41%
same,inhibition,"[7]; measured here: with cisplatin IC20, at 5 µM",-45.5% and 7.57%
same,inhibition,"[7]; single agent, at 5 µM",-16.4% and -4.13%
same,inhibition,[8]; at 0.5 µM,-30.9% (inactive) and -17.1% (inactive)
same,inhibition,"[8]; measured here: combination with BGB at IC20, at 0.5 µM",-24.6% and 7.17%
same,inhibition,"[8]; measured here: combination with cisplatin at IC20, at 0.5 µM",-72.6% and -17.3%
same,inhibition,[9]; at 0.5 µM,-11.2% (inactive) and -8.17% (inactive)
same,inhibition,"[9]; measured here: combo with BGB at IC20, at 0.5 µM",-11.5% and -2.92%
same,inhibition,"[9]; measured here: combo with cisplatin at IC20, at 0.5 µM",-6.91% and -12.4%
same,inhibition,[10]; at 0.5 µM,-3.74% (inactive) and -1.89% (inactive)
same,inhibition,"[10]; measured here: inhibition with BGB combination, at 0.05 µM",-37.8% and -16.5%
same,inhibition,"[10]; measured here: inhibition with cisplatin combination, at 0.05 µM",-17.9% and -15%
same,inhibition,[11]; at 0.5 µM,-23.1% (inactive) and -22.9% (inactive)
same,inhibition,[11]; [21],-21.1% and -18.8%
same,inhibition,[11]; [22],-70.5% and -18.7%
same,inhibition,[12]; at 0.5 µM,-40.6% (inactive) and -11.5% (inactive)
same,inhibition,"[12]; measured here: BGB combination, at 0.5 µM",-36.9% and -5.88%
same,inhibition,"[12]; measured here: BGB combination, at 5 µM",-35% and -10.4%
same,inhibition,"[12]; measured here: cisplatin combination, at 0.5 µM",-61.4% and -18.5%
same,inhibition,"[12]; measured here: cisplatin combination, at 5 µM",-41.1% and -14.2%
same,inhibition,"[13]; BGB combination, concentration series, at 5 µM",-29.6% and 11.3%
same,inhibition,[13]; at 0.5 µM,-16.2% (inactive) and 2.2% (inactive)
same,inhibition,"[13]; cisplatin combination, concentration series, at 5 µM",3.2% and 10.4%
same,inhibition,[14],-9.22% (inactive) and 7.1% (inactive)
same,inhibition,[14]; measured here: combo with BGB IC20,-20% and 5.8%
same,inhibition,[14]; measured here: combo with cisplatin IC20,-3.02% and 3.4%
same,inhibition,[15]; at 0.5 µM,-34.8% (inactive) and -13.6% (inactive)
same,inhibition,"[15]; cisplatin combination, at 0.5 µM",-11.4% and -21.6%
same,inhibition,"[15]; cisplatin combination, at 5 µM",1.31% and -15.5%
same,inhibition,"[15]; measured here: BGB IC40 combination 0.05 uM, at 0.05 µM",-11% and -18.6%
same,inhibition,"[15]; single agent, at 5 µM",-27.6% and -16%
same,inhibition,[16]; at 0.5 µM,-19.6% (inactive) and -7.56% (inactive)
same,inhibition,"[16]; cisplatin combo, at 5 µM",-8.32% and -2.07%
same,inhibition,"[16]; measured here: BGB IC40 combination, at 0.05 µM",3.33% and -8.31%
same,inhibition,[16]; [21],-12.9% and 7.07%
same,inhibition,"[16]; single agent, at 5 µM",-26.9% and -32.7%
same,inhibition,[17]; at 0.5 µM,-41.9% (inactive) and 12.8% (inactive)
same,inhibition,[17]; [19],-11.7% and 21.6%
same,inhibition,[17]; [20],-60.6% and 8.43%
same,inhibition,"[17]; single agent, at 0.05 µM",-56.9% and 27.3%
same,inhibition,"[17]; single agent, at 5 µM",-2.19% and 10%
CCC1=C(C)CN(C(=O)NCCc2ccc(S(=O)(=O)NC(=O)NC3CCC(C)CC3)cc2)C1=O (stereo unspecified),remaining NAD,[1],10 nM (inactive)
same,z-score,[2],2.29 (active) and 6.57 (active) and 1.99 (inactive)
COC(=O)Nc1nc2ccc(S(=O)c3ccccc3)cc2[nH]1 (stereo unspecified),remaining NAD,[1],10 nM (inactive)
same,z-score,[2],-0.185 (inactive)
COc1ncnc(NS(=O)(=O)c2ccc(N)cc2)c1OC,remaining NAD,[1],10 nM (inactive)
same,z-score,[2],-0.18 (inactive)
